# From PubChem
# Shown are actives, neighbours in structure and some others; about 1.7% of the full set was active somewhere.
# Mtb hypoxia rep = inhibitors of hypoxia-regulated fluorescent reporter in Mycobacterium tuberculosis; M. tuberculosis hypoxia-regulated fluorescent reporter, fluorescence; fluorescence inhibition, % (concentration not given with the values); 0.1% of 300,000 active; AID 1159583; in the data active = fluorescence inhibition mostly above about 23%, no sharp cut-off; inactive = mostly below about 17%
# Sa ugtP lethal = kills S. aureus RN4220 lacking UgtP; S. aureus RN4220 ugtP deletion, OD600 growth, 16 h; 0.54% of 330,000 active; growth inhibition, % (test concentration not listed); AID 1259309; in the data active = growth inhibition above about 68%;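 also: plate controls were untreated wells for no effect and antibiotic for full effect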
# BH1578 lux ind = induces V. cholerae light production without autoinducers; 0.16% of 350,000 active; activation, % at 18.7 µM; AID 588436; V. cholerae BH1578 lux reporter, luminescence, 6 h; in the data active = activation mostly above about 9.7%, no sharp cut-off
# PfHsp40 yeast = restores yeast growth despite PfHsp40 toxicity; S. cerevisiae expressing PfHsp40, growth rescue, ATP luminescence; growth rescue, % at 12.5 µM; 0.68% of 340,000 active; in the data active = growth rescue above about 28%, passing the limit was not always enough;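 also: yeast W303a lacking pdr1 and pdr3 grown in galactose medium; growth measured after three days at 30 °C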
# Sa RN4220 lethal = kills Staphylococcus aureus RN4220 | S. aureus RN4220 growth, OD600, 16 h | inhibition, % (test concentration not listed) | 0.33% of 330,000 active | AID 1259311; in the data active = inhibition above about 85%;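 also: plate controls were untreated cells for no effect and reference antibiotic for full effect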
# CCHF vOTU inh-1 = CCHFV vOTU protease inhibition; Pep-AMC fluorescence; inhibition, % at 11.5 µM; 0.55% of 370,000 active; also: 0% = vehicle wells with enzyme and 100% = no enzyme wells
# CCHF vOTU inh-2 = confirmation of CCHF virus vOTU protease inhibitors; Recombinant CCHFV vOTU, Pep-AMC fluorescence; shares compounds with CCHF vOTU inh-1; 17% of 1,900 active; inhibition, % at 11.5 µM; AID 686976
# Active calls of the source: *; i = inactive; ? = inconclusive; · = no result given. Rule as the data show it, unless noted: active = inhibition above about 30%; inactive = the rest.
SMILES,Mtb hypoxia rep,Sa ugtP lethal,BH1578 lux ind,PfHsp40 yeast,Sa RN4220 lethal,CCHF vOTU inh-1,CCHF vOTU inh-2
CNc1ccc(Br)cc(C(=O)/C=C/c2ccc(OC)cc2)c1=O,4,0,0,4,3,36*,-5
Cc1cc2c(C(C)C)c(O)c(O)c(C=O)c2c(O)c1-c1c(C)cc2c(C(C)C)c(O)c(O)c(C=O)c2c1O,·,·,0,·,·,63*,31*
CCN(CC)c1ccc(C=NNS(=O)(=O)c2ccc(C)c([N+](=O)[O-])c2)cc1,-10,-4,·,·,-2,·,·
FC(F)(F)C1=Nc2cccc3cccc(c23)N1,1,-10,-2,0,22,41*,17
COc1cc(CCc2ccccc2)c(C(=O)O)c(O)c1CC=C(C)C,·,·,0,6,·,29,·
CCCCOc1ccc(C(=O)N2CCC(C)CC2)cc1,8,2,0,11,3,-2,·
CC1=NN(c2ccccc2)C(=O)/C1=C/c1cccc(C)c1,·,·,-1,·,·,76*,-18
Cc1cc(C)cc(NC(=S)N(Cc2ccc(Br)cc2)Cc2ccc(C(=O)O)cc2)c1,4,25,0,1,25,8,·
CN(C)c1cccc2c1c(NS(=O)(=O)c1cn(C)cn1)nn2C,1,6,-2,0,4,52*,50*
COc1ccc(NC(=O)c2ccc(OCC3CCCO3)cc2)cc1OC (stereo not given),10,6,-5,-1,5,38*,-14
O=C(Nc1ccc(Cl)c(Cl)c1)N1CCCCCC1,0,-8,i,0,-5,14,·
COc1ccc2sc(-c3ccc(N(C)C)cc3)c(C#CC(C)(C)O)c2c1,2,4,i,1,4,-74,·
CCOCCCNC(=O)C(NC(=O)CNC(C)=O)c1ccc(Cl)cc1 (stereo not given),·,4,0,-1,4,1,·
CCc1ccc(OCC(=O)NC(NC(=S)Nc2ccccc2C)C(Cl)(Cl)Cl)cc1 (stereo not given),9,-30,-1,1,-6,30*,-24
Nc1ncnc2oc(-c3ccco3)c(-c3ccco3)c12,11,-1,i,4,-3,34*,-55
CCO[C@H]1OC(C(=O)Nc2ccccc2)=C[C@@H](c2ccc(C(F)(F)F)cc2)[C@@H]1CCCO,·,·,i,11,·,32*,7
Cc1nc2c(o1)C(=O)c1ccccc1C2=Nc1ccccc1,·,·,-1,0,·,41*,53*
O=C1Nc2ccccc2/C1=C/c1ccccc1F,4,12,-1,-1,12,-14,·
Cc1nnc(NN=Cc2ccco2)n1N,-7,5,·,·,9,·,·
C[C@@]12CCC3[C@@](CCC4[C@@]3(C)CCC[C@@]4(C)C(=O)NC3CCCCC3)(CC1=O)C2 (stereo not given in full),9,4,-1,4,6,1,·
CCCCn1c(N=Cc2ccc(N(C)C)cc2)nc2ccccc21,·,0,·,·,-1,·,·
Cc1cccc(C2=NN(c3ccc(Br)cc3)C(C(=O)N3CCOC3=O)C2c2ccc(F)cc2)c1 (stereo not given),-3,2,·,·,0,·,·
CC(/C=C/c1ccc(O)cc1)=NO,·,0,·,·,-2,·,·
CN1CCN(C(=O)C2=CC(c3coc4ccccc4c3=O)CC(OCc3ccc(CO)cc3)O2)CC1 (stereo not given),3,5,·,·,5,·,·
COc1ccccc1NC(=O)NNC(=O)c1cc2ccccc2cc1O,-5,-2,0,8,-2,0,·
SMILES,Mtb hypoxia rep,Sa ugtP lethal,BH1578 lux ind,PfHsp40 yeast,Sa RN4220 lethal,CCHF vOTU inh-1,CCHF vOTU inh-2
COc1cc(N(C)C)ccc1C=c1c2ccccc2n2c1cc(-c1ccccc1)[n+]2C,·,·,i,?,·,34*,7
CC(=O)N(C1=C(Cl)C(=O)c2ccccc2C1=O)C1CCCCC1,2,21,1,147*,17,100*,98*
O=C(O)COc1ccccc1/C=N/NC(=O)Cc1csc(Nc2cccc(C(F)(F)F)c2)n1,·,·,i,1,·,32*,-2
Cc1ccc(C(=O)Nc2cccc(C(=O)NN=Cc3ccccc3F)c2)cc1,-8,0,·,·,-4,·,·
O=C(C1CCCCC1)N1C[C@H](n2cc(-c3ccc(F)cc3)nn2)[C@@H](O)C[C@@H]1c1ccc(Cl)cc1,·,·,0,·,·,4,·
Cc1ccc(/C=N/n2c(-c3cccnc3)n[nH]c2=S)s1,·,·,0,-2,·,34*,-1
Cc1ccc(C=NNc2nncn2N)cc1,-3,4,·,·,1,·,·
Cc1c(N=C2SCC(=O)N2N=Cc2ccccc2Cl)c(=O)n(-c2ccccc2)n1C,·,15,·,·,3,·,·
O=C1c2cc(CO)cc(O)c2C(=O)c2c(O[C@@H]3OC(CO)[C@@H](O)[C@@H](O)[C@@H]3O)cccc21 (stereo not given in full),·,-6,0,4,4,0,·
O=C(CN1CCCCC1)Nc1cccc(Cl)c1,-7,17,-1,1,3,-15,·
COc1cc(O)c(NC(C)=O)c2nonc12,4,6,2,0,3,40*,-20
Cc1ccc2c(c1)c1c(n2CC(O)CNC(C)(C)C)CCCC1 (stereo not given),·,-8,0,1,4,57*,-14
O=c1[nH]c2ccccc2c(O)c1SCCO,-1,-2,-1,0,2,-5,·
CC(C)(C)c1cc(=O)n(-c2ccccc2)[nH]1,-7,-16,0,0,6,77*,-7
CCC12CN3CC(CC)(CN(C1)C3c1cccnc1)C2=O (stereo not given),2,-1,17*,0,7,-5,·
CCOC(=O)C1CCCN(C(=O)c2cccc(S(=O)(=O)N(Cc3ccccc3)c3ccccc3OC)c2)C1 (stereo not given),6,13,i,0,3,36*,-12
Cc1cc2c(N)cccc2nn1,·,·,i,-1,·,111*,2
C/C(=N\NC(=S)NCCc1ccccc1)c1ccc(Cl)cc1Cl,·,·,0,2,·,4,·
COc1cc(/C=N/N=C2/NC(=O)C(CC(=O)O)S2)ccc1OCc1ccc(Cl)cc1 (stereo not given),·,·,0,-1,·,34*,17
COc1cc(/C=C2/C(=O)N(c3cccc(Br)c3)N=C2C)cc(OC)c1O,12,5,0,2,7,92*,-26
Cc1nc(-c2cccc(NS(=O)(=O)c3ccccc3)c2)cs1,·,25,-1,0,6,8,·
CCc1nnc(N/N=C/c2c(C)[nH]c3ccccc23)n1N,·,·,0,0,·,112*,-11
O=C(COC(=O)c1n[nH]c2ccccc12)NC(=O)NCc1ccco1,·,-6,0,0,0,35*,-11
